{"source": "the supplement of paper PMC9492666", "data": [{"test_system": "MDA-MB-231", "assay": "relative cell viability, compound + erastin, vs DMSO (fraction of DMSO control); higher = less growth inhibition", "conditions": "72 h", "values": [{"smiles": "CC(C)(Oc1ccc(CCNC(=O)c2ccc(Cl)cc2)cc1)C(=O)O", "note": "[Bezafibrate] + CCOc1ccccc1-n1c(C(C)N2CCN(C(=O)COc3ccc(Cl)cc3)CC2)nc2ccccc2c1=O [erastin]", "relative cell viability": 0.937}, {"smiles": "CCCCCCCCCCCCCCCC(=O)NCCO", "note": "[Palmidrol] + CCOc1ccccc1-n1c(C(C)N2CCN(C(=O)COc3ccc(Cl)cc3)CC2)nc2ccccc2c1=O [erastin]", "relative cell viability": 0.938}, {"smiles": "CC1(C)C[C@H]2C3=CC[C@@H]4[C@@]5(C)CC[C@H](O)[C@@](C)(CO)[C@@H]5CC[C@@]4(C)[C@]3(C)C[C@H](O)[C@@]2(CO)[C@@H](O)[C@@H]1O", "note": "[Gymnemagenin] + CCOc1ccccc1-n1c(C(C)N2CCN(C(=O)COc3ccc(Cl)cc3)CC2)nc2ccccc2c1=O [erastin]", "relative cell viability": 0.785}, {"smiles": "O=C(Oc1ccc([N+](=O)[O-])cc1)N1CCC(C(O)(c2ccc3c(c2)OCO3)c2ccc3c(c2)OCO3)CC1", "note": "+ CCOc1ccccc1-n1c(C(C)N2CCN(C(=O)COc3ccc(Cl)cc3)CC2)nc2ccccc2c1=O [erastin]", "relative cell viability": 0.641}, {"smiles": "O=c1cc(-c2ccc(O)c(-c3c(O)cc(O)c4c(=O)cc(-c5ccc(O)cc5)oc34)c2)oc2cc(O)cc(O)c12", "note": "[Amentoflavone] + CCOc1ccccc1-n1c(C(C)N2CCN(C(=O)COc3ccc(Cl)cc3)CC2)nc2ccccc2c1=O [erastin]", "relative cell viability": 0.715}, {"smiles": "CC1=C(C)C(=O)C(C(CCCCCC(=O)O)c2ccccc2)=C(C)C1=O", "note": "(stereo unspecified) [Seratrodast] + CCOc1ccccc1-n1c(C(C)N2CCN(C(=O)COc3ccc(Cl)cc3)CC2)nc2ccccc2c1=O [erastin]", "relative cell viability": 0.567}]}]}
